# The whole screen tested about 31,000 sequences, of which about 1,400 (4.5%) were called active.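 Rule for the calls: active = median seed-adjusted z-score above 1 or below -1; inactive = the rest.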 Shown is part of a subset that was picked to be rich in actives.
# Test: Novel Modifiers of Survival Motor Neuron (SMN) Protein: Gene Identification via Genome-wide siRNA Screen;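 note: luminescence tracks full-length SMN protein made from the SMN2 reporter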
# Conditions: HEK293T SMN2-luciferase reporter, siRNA knockdown, 72 h; actives lie on both sides
# How it was run: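 siRNA screen, 10418 genes ×3 siRNAs; 1 pmol/well, lipid reverse transfection into HEK293T SMN2-luc reporter line. 72 h, 37 °C, 5% CO2; ONE-Glo readout. Data: neg-ctrl normalized, log10, MAD; hit = MAD >1.0 or < -1.0.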
row,Sequence,median seed-adjusted z-score
1,GCUUAUGGAUGGAGACCAATT against RNF34,-0.0857 (inactive)
2,CAAGGUCAAGUGCGAGAAATT against MAFB,0.674 (inactive)
3,CCUCGAUUCCAUUAUCAUUTT against RECQL4,0.475 (inactive)
4,GACUAUUCCCUGCACCACATT against ABHD9,0.486 (inactive)
5,GCUUUGCAGUGAAUAUCGATT against SPINK5,0.26 (inactive)
6,ACUCCAUCCUGAACCCUCATT against USP49,0.549 (inactive)
7,CACUCGAAGCAGUUUGGAATT against SMS,0.186 (inactive)
8,GGAAAAGUAUGAACUGAAATT against TREM1,0 (inactive)
9,UGGGUUGGAUGAUACCUUATT against GATA5,0.15 (inactive)
10,GAGUCAGGAUCGCAAGUCATT against SAFB2,0.0394 (inactive)
11,CGAGUUUGCUUGGUCAGAATT against SF3B1,-3.65 (active)
12,CUAUGGUAAUGUUUGCUUUTT against ZXDB,0.186 (inactive)
13,CGGUUGAAGUGUAGGGAGATT against TCEA1,0 (inactive)
14,GGAUGAUAUCAACUGCUAUTT against ACVR2A,-0.22 (inactive)
15,GGCCUAAGCUAAAUCGAGATT against SKP2,-0.126 (inactive)
16,CCGUUGCUAUGAACAAGUUTT against B4GALT3,-0.138 (inactive)
17,GCAUCGACGUGAUCACCAUTT against GPR26,-1.33 (active)
18,GGAACAGCACAGAACAGCATT against ARID5A,0.0642 (inactive)
19,GUACCUCAAUUUAAUAUCUTT against UGCGL2,-0.456 (inactive)
20,GGCUAACAUUAGAACACUUTT against MED6,-2.15 (active)
21,GAAUGUGCUAUGAAGCUUUTT against SPRR1B,-0.721 (inactive)
22,GAACCGCCCUCCUGAUUAATT against WNT3A,-0.66 (inactive)
23,GGAAAUUGACUUUCUAAAATT against KRT84,-0.645 (inactive)
24,GGCGAUUAGGAAACAUGAATT against PRKX,0.0341 (inactive)

row,Sequence,median seed-adjusted z-score
1,GAGUUUCUGUCCAAACUGATT against IL17RA,-1.29 (active)
2,CCUACACCAUGAUCGGAAATT against KIF26B,-0.153 (inactive)
3,ACGCUGUCCUGGUUCUUCATT against DGAT2L3,0.247 (inactive)
4,GAAUCUAUGAGAUGAACAATT against LDB2,-0.0847 (inactive)
5,GGAGACUUACUACCUAUAATT against PARD6B,0.315 (inactive)
6,CCACGUUCACCAAGAUCUUTT against RBM38,0.0358 (inactive)
7,GACCAUGGAUAAUAAGAAATT against CLCN6,-0.136 (inactive)
8,CCAUGGGAAUCCAAUCUGUTT against PTTG1,-0.459 (inactive)
9,GAUUUGGUUUCGUAACUUUTT against A2BP1,1.17 (active)
10,GAAUUGGGCUUGUUGAUAUTT against KCNB2,1.22 (active)
11,CAGUGUUCGUUCAACCCUATT against ZNF665,1.13 (active)
12,CUCUUUGACGUGUCUCAUATT against AMT,-0.506 (inactive)
13,ACAAUACCCUCAGACUGAATT against NMUR1,-0.265 (inactive)
14,AGAGAGCUCCGAACCUUCUTT against ICAM5,-1 (active)
15,UGUGGAGAAUGACUACAUATT against SPRY4,-1.23 (active)
16,GAAAUCUUCUUACGAAAAATT against XPO7,0.546 (inactive)
17,GCAUUUCGCUGUACAAGUUTT against IPO4,-0.0188 (inactive)
18,GCACAGGUCUAAUUCGUCUTT against GRIK1,-0.31 (inactive)
19,GGACAUUCAAUUCAAACCATT against SMAD4,0.0746 (inactive)
20,GAACAUUUCCAAGUCUGUATT against YSK4,-0.181 (inactive)
21,GCUUUCAGCUGAACGAACUTT against LTF,0.236 (inactive)
22,AGACAAUUUGUAACUAGAATT against NEUROD2,-0.103 (inactive)
23,GGCUCGCUUUGAAAAGCUATT against LIN7A,-1.39 (active)
24,CGUCAGAUCUGAACAAGAATT against CHST4,0.349 (inactive)

row,Sequence,median seed-adjusted z-score
1,GCAAGGCAAUGCAAACGAATT against DDX43,-0.452 (inactive)
2,CAACGGCAACGGAGAGGAUTT against SLC24A6,-0.792 (inactive)
3,GGACUAAAACUUUAAACUATT against POU4F2,1.46 (active)
4,CAGGUAUGGUGAACCGUGATT against YES1,-0.508 (inactive)
5,CCUAUGAUAUGGUUCCAGATT against COX5A,-0.348 (inactive)
6,ACACCUCACUCAUCCUCUUTT against GNAZ,-0.604 (inactive)
7,GCACAGGCAUCAUCGGGAATT against SGSH,0.383 (inactive)
8,GAAAAACGAUGUAAGCAAUTT against ADH1A,0.624 (inactive)
9,GCGAUGAUGUGGAACCUUATT against TBC1D9,-0.0473 (inactive)
10,GGAAGAUCAUAGAAGUUGATT against SLC1A1,0.0967 (inactive)
11,CGUGGAAUACUAGAGCAAATT against ACTL6A,1.11 (active)
12,AGCCCUUGACCUUAUCUAATT against CSTB,1.08 (active)
13,AGAUCUAUGAGAUUGAACATT against PRKAG3,-1.03 (active)
14,GGAACAAACCCUUAGCUAATT against SLITRK1,0.215 (inactive)
15,CUCACCUACUGGAACCUGATT against ZBED4,-0.553 (inactive)
16,CUUCAGUACCUUAUCAUUATT against ST6GALNAC5,-0.0321 (inactive)
17,GGAGUCAAGUGAAGCAGAATT against L3MBTL2,-0.312 (inactive)
18,GGUCUGCACUCAUCACUAUTT against MGAT4A,0.134 (inactive)
19,GCUUCGUGCUAGAUAAAGATT against NOP14,-0.344 (inactive)
20,CCCUCGAGCAUGUUCCAAATT against PRPF6,-1.06 (active)
21,GCAUCAGGUGAACAUCAAATT against TRIM16,0.345 (inactive)
22,GGCGUACGGUGAGAACAUUTT against ATP1B1,0.971 (inactive)
23,CUAGAUAUCGUGGACCUCATT against PYDC1,-1.44 (active)
24,GCAGUUCCCUUAGAGCUAGTT against MAP4,1.67 (active)

row,Sequence,median seed-adjusted z-score
1,CACCUUUUCUGGAUAGAGATT against DSC1,-0.151 (inactive)
2,CCAGGACUUUGUUACUGCATT against TIGD6,-0.443 (inactive)
3,GAACUGUCGUAAACGCAAATT against NFE2L3,0.118 (inactive)
4,GAUCGAUAUCUUUACAAGATT against SLK,0.0479 (inactive)
5,GCUGGUUACUUAUCACCAATT against TPH1,-0.055 (inactive)
6,GCUCGUAAGAGUGCAAGUATT against USPL1,-1.87 (active)
7,CACCCAUGCUGACAGUGAATT against HLA-DMA,-0.00543 (inactive)
8,CCCUAUGAGUGUCAACAAUTT against ZNF799,-1.02 (active)
9,AUAUCAGGCUGGUUUACAATT against PLA2G15,0 (inactive)
10,CCUCCUCGAUGCCUACAAATT against DIO2,-0.549 (inactive)
11,GGGCUGGAAUUACUAUGGATT against CCNH,-0.659 (inactive)
12,GCCCAGGAAAGAUAAGGCATT against PTH1R,-0.521 (inactive)
13,CCAAAGAUAUCGGACCCUATT against PI4K2A,-0.486 (inactive)
14,UGAUAUUGCUUAGUCCAUUTT against PRLHR,0 (inactive)
15,GGAGUUCGCAAAAUCGUCATT against NRK,0.0687 (inactive)
16,GUUCCGAAGUGGUCUCAUUTT against MINPP1,-0.0107 (inactive)
17,GGCUGGAUGUCAUUGAGAATT against SRGAP3,-0.0961 (inactive)
18,ACGGCUACGUGGUAAAGGATT against RPS6KA1,0.194 (inactive)
19,CUACAAAUCCCUUACCAAUTT against TRDMT1,0 (inactive)
20,CAAUGGUACCUAUGACUAUTT against ALG3,-0.446 (inactive)
21,CUAAUUUACUAUUACGCUUTT against F2R,-0.392 (inactive)
22,GCUAAGAAGAGAUAAUGAATT against MLKL,0 (inactive)
23,GGAUUCUAAGUACAGAGAATT against ZNF323,-0.319 (inactive)
24,CGAUCCUAUUCGAUGAGAATT against GRM5,-0.227 (inactive)

row,Sequence,median seed-adjusted z-score
1,CGACUCUGACACCACCAUATT against GOSR2,-1.25 (active)
2,GGUGAUCACCAAGAUCAAATT against ADCY3,-0.294 (inactive)
3,CCACUACGGUGUUCAUGCATT against PPARD,0.0283 (inactive)
4,GCUUAUCCAUUGGAACUGUTT against NEK9,0.0698 (inactive)
5,CACCAGGACCAGUUAAAAATT against MVD,-0.561 (inactive)
6,GCUUUGAGGAAAAUCCGAATT against SLC26A3,-0.506 (inactive)
7,CGGCUGGGUCUGUACCAAATT against TLX2,-0.182 (inactive)
8,GCCCAGAGACUAUUCAGUATT against SF3A3,-2.1 (active)
9,GAAGGGUGAUUCUAAUAUUTT against GPR174,-0.324 (inactive)
10,CCACCUGUACAGCACGGUATT against TGFB1I1,0.887 (inactive)
11,GCCUGAAACUGGAGCCUCATT against SLC3A2,-0.0428 (inactive)
12,CAAGAUCCAGGACACCAAATT against MAP4K1,0 (inactive)
13,ACAAAAAGGGCAUACAUUATT against S100A7A,0.212 (inactive)
14,GCAAGACUUUUGGUCGAAATT against ZNF816A,0.39 (inactive)
15,GCAAAUGUCAGAGAUUGAATT against SFXN5,0 (inactive)
16,GCUCCAACCUCGAAGUAGATT against ACVR2B,0.824 (inactive)
17,CAACCACAAUGUUCGUAAATT against GBF1,-0.162 (inactive)
18,GGCUAUUGAUUGUCCACAUTT against L2HGDH,-0.346 (inactive)
19,CAGAGACCCUUGAUAAACUTT against PIK3AP1,0.0678 (inactive)
20,GGAGAAAACCUUCGAGCAGTT against NKX6-2,0.101 (inactive)
